The list is not random: actives were taken first. Their share in the collection is about 0.97%.
Epigenetic derep: Quantitative High-Throughput Screen for Regulators of Epigenetic Control. 280,000 tested, 0.2% active. AID 1865, 2009. Potency, µM (series often up to 53.9 µM), without a hit: at the highest dose GFP activation, usual class: activators. murine LDR cells, GFP reporter derepression, 30 h; note: potency is the fitted concentration of half-maximal effect; % of control where 0% means no effect; nearly all actives have a fitted effect of over 60% in size
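In this reporter-derepression format, murine cells bearing a silenced integrated CMV-GFP locus incubate with test compound (30 h, 37 C), then are washed and imaged; fluorescent objects of 20–120 um count as induced cells.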
CCT chaperon mod: High-Throughput Screening for Modulators of Cytosolic Chaperonin Activity; purified chaperonin ATPase assay, HTRF ADP detection, 30 min; activity change, % (concentration not given with the values), hits read low; 360,000 tested, 0.3% active; in the data active = activity change below about -30%; note: % is set by controls: 0 for no effect and ±100 for the full control effect
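TRiC at 40 or 20 nM final (batch-dependent) in 30 mM Tris pH 7.4, 100 mM KCl, 5 mM MgCl2, 1 mM DTT, with compound at single 76 uM and 10 uM ATP, 30 min at 37 deg C. ADP detected by HTRF Transcreener, 665/615 ratio.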
pAkt inh: HTS Assay for Inhibitors of Akt Phophorylation: Primary Screen; activity change, % for hits at 50 µM; 360,000 tested, 0.32% active; Neuro2A IGF-stimulated pAkt S473 HTRF, 20 min; active compounds read low; in the data active = activity change below about -80%; inconclusive = mostly about -51% to -80%; note: % is set by controls: 0 for no effect and ±100 for the full control effect
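Neuro2A cells (4,500/well, DMEM with 0.5% FBS) were treated with compound at a single 50 µM final concentration, stimulated with 6 nM IGF for 20 min at 37 °C, and lysed. Phospho-Akt Ser473 was read by HTRF as 665/615 ratio ×10^4.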
MmCpn inh: Inhibitors of TCP-1 ring complex (TRiC) of Methanococcus maripaludis (MmCpn): qHTS. purified Mm-Cpn ATPase, ADP Transcreener TR-FRET. Potency, µM (titrated, usually from 76.9 µM), inactives show top-dose activity, negative = inhibition, most hits filed as inhibitors. 330,000 tested, 0.031% active. AID 504842, 2011; note: potency is the fitted concentration of half-maximal effect; % is set by controls: 0 for no effect and ±100 for the full control effect; nearly all actives have a fitted effect of over 80% in size
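ATP (10 uM final) was added to archaeal chaperonin (25 nM final) after 10 min exposure to test compound at 37°C; after 30 min further incubation, ADP was detected by competitive TR-FRET.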
MBNL1-CUG inh: qHTS Assay for Inhibitors of MBNL1-poly(CUG) RNA binding; 280,000 tested, 0.036% active; Potency, µM (top dose mostly 57.5 µM), inactives show at the top dose activity change, negative = inhibition, usual class: inhibitors; TR-FRET MBNL1-His/biotin-(CUG)12 binding, 665/545 ratio; active = well fitted inhibition curve with a large enough effect in the signal ratio, with a control signal flat, not every such curve was filed as active; inconclusive = small, poorly fitted or top-dose-only effect, or effect the other way, or a change in a side signal; inactive = no such curve, though single readings can be large or run the other way; the % refers to the signal ratio; note: potency is the fitted concentration of half-maximal effect; % is set by controls: 0 for no effect and ±100 for the full control effect
Target sequence (Q9NR56 whole entry, looked up): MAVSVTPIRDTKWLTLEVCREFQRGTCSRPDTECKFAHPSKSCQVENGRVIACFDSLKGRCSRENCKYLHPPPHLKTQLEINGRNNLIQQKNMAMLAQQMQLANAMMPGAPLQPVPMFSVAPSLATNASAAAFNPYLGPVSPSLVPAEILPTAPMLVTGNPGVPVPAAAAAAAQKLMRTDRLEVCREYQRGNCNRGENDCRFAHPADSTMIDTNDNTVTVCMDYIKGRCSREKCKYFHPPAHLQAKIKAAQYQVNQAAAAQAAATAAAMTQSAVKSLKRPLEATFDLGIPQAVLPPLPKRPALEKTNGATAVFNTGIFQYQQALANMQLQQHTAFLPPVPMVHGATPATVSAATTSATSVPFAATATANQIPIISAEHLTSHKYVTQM
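TR-FRET readout: Ex 340 nm, 665/545 nm emission ratio, normalized to buffer-only (basal) and MBNL1-(CUG)12 controls. Complex of MBNL1-His with Biotin-(CUG)12, compounds 92 nM–58 uM, incubated 60 min at room temperature.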
uPA generation: qHTS for Inhibitors of Cell Surface uPA Generation; Potency, µM (series often up to 38.3 µM), for inactives: at the top dose activity change, negative = inhibition, actives largely listed as inhibitors; 330,000 tested, 0.31% active; cell surface uPA generation assay, qHTS; active = well fitted inhibition curve with a large enough effect; inconclusive = small, poorly fitted or top-dose-only effect; inactive = no such curve, though single readings can be large or run the other way; tested in mouse RAW 264.7 cells; note: potency is the fitted concentration of half-maximal effect; % is set by controls: 0 for no effect and ±100 for the full control effect; nearly all actives have a fitted effect of over 55% in size
The depositor's hits bear a star; i = inactive; ? = inconclusive; nt = not tested or not shown; [ ] = remark or other dose. Unless noted, calls come from the whole dose curve; as a rule, active = well fitted curve in the direction sought with a large enough effect; inconclusive = small, poorly fitted or top-dose-only effect, or another doubt; inactive = no such curve, though single readings can be large; an effect the other way counts as inactive or inconclusive.

SMILES	Epigenetic derep	CCT chaperon mod	pAkt inh	MmCpn inh	MBNL1-CUG inh	uPA generation
O=C(Nc1ccccc1CC[N+](=O)[O-])N1CCN(c2ccccc2)CC1	0.2%	-1.8	i	0.7%	nt	-7.9%
S=c1[nH]nc(-c2ccc3ccccc3n2)n1-c1ccccc1	-1.0%	-69.5*	i	-7.4%	11.5%	-1.5%
CCOc1ccccc1NC(=O)c1cc(S(=O)(=O)NCc2ccco2)ccc1F	nt	-67.0*	nt	-2.4%	4.1%	-8.6%
Cc1ccccc1Cc1c(C)nc2c(C(=O)N3CCN(Cc4ccc5c(c4)OCO5)CC3)cnn2c1C	nt	-3.3	i	nt	nt	nt
COC(=O)CSc1nc2c(cnn2-c2ccc(F)cc2)c(=O)[nH]1	0.0%	-31.6*	i	-1.9%	-2.9%	-1.4%
Cc1oc2c(CN3CCCC3)c(O)ccc2c(=O)c1Oc1ccccc1Br	-0.9%	1.1	-85.0%*	-4.2%	18.2%	nt
Cc1cc2nc3ccc(N(C)C)cc3nc2cc1N	nt	-39.8*	i	nt	nt	?
COc1ccc2ccccc2c1CN1CCN(Cc2ccccc2)CC1	-1.1%	-3.7	i	1.3%	2.8%	3.0%
COc1ccc(S(=O)(=O)N2N=C(c3cccc(NS(C)(=O)=O)c3)CC2c2ccco2)cc1 (stereo not given)	nt	-68.9*	nt	-1.6%	6.7%	-10.5%
Cc1ccc(CN(Cc2cc3cc(C)ccc3[nH]c2=O)C(=O)N2CCOCC2)cc1	-4.7%	0.6	-106.3%*	-0.5%	-1.5%	-2.2%
C/C(=N\NC(=O)c1ccc(F)cc1)c1cccc(NC(=O)c2ccco2)c1	-1.1%	1.3	-95.5%*	1.6%	-2.3%	-9.4%
CC(C)(C)c1ccc(C(=O)NC(=O)COC(=O)CCS(=O)(=O)c2ccccc2)cc1	nt	-67.9*	i	-2.3%	nt	1.8%
COc1ccc(CCNC(=O)c2c(C)oc3ncn(CC(C)C)c(=O)c23)c(OC)c1	-1.3%	nt	nt	nt	nt	nt
NC(c1ccccc1)c1ccncc1 (stereo not given)	nt	-42.6*	i	1.6%	-3.3%	1.6%
CCn1c(C)c(C)c2cc(C(=O)NCCN3CCOCC3)ccc21	nt	-39.9*	i	-5.5%	-6.0%	-14.4%
C=CCn1c(SCC(=O)O)nnc1-c1ccc(C(C)(C)C)cc1	-0.2%	-30.8*	i	-5.7%	-7.5%	-4.8%
COc1cccc(-c2cc3nc(Nc4ccc(OC)c(OC)c4)n(C)c(=O)c3s2)c1	nt	1.7	i	nt	nt	nt
COC(=O)c1sc(S(=O)(=O)N2CCC(C(N)=O)CC2)c(C(=O)OC)c1C	2.0%	-33.4*	i	0.4%	-3.9%	-0.8%
COc1ccc(NC(=O)C2(C)CCN2C(=O)C(C)C)cc1F (stereo not given)	nt	-35.6*	nt	nt	nt	nt
Cc1nn(CC(=O)N2CCC(C)CC2)c(=O)c2cccn12	nt	-55.0*	nt	0.0%	0.0%	?
CC(CNC(=O)CC[C@H]1O[C@@H](n2cnc3c(NC(=O)c4ccccc4)ncnc32)[C@H](O)[C@@H]1O)c1ccccc1 (stereo not given in full)	nt	-4.7	i	nt	nt	nt
CCCCn1c(NCCC)nc2c1c(=O)[nH]c(=O)n2C	-0.2%	0.3	i	1.0%	5.5%	-0.5%
COCCCNC(=O)c1cccc(S(=O)(=O)N2CC3(C)CC2CC(C)(C)C3)c1 (stereo not given)	nt	-0.8	i	2.0%	nt	6.31µM*
CC(=O)OCC1OC(c2cc(C)cc(C)c2)C=CC1OC(C)=O (stereo not given)	1.1%[10.1 µM]	nt	nt	nt	nt	nt
COc1ccc(-n2nc3c(c2NC(=O)COc2ccccc2)CS(=O)(=O)C3)cc1	nt	-1.1	i	0.7%	-11.2%	-3.3%
CNc1cncc(-c2cc(OC)ccc2OC)n1	nt	-0.9	nt	nt	nt	nt
Oc1c(C=NCc2ccncc2)sc2ccccc12	0.0%	2.8	-103.3%*	0.2%	?	1.6%
